Compound activity as filed in PubChem BioAssay.
Sampled rows, rich in hits. Any-hit rate of the full collection: about 19%.
IL-1B inflam inh: inhibitors of inflammasome signaling (IL-1 beta secretion); THP-1 LPS/ATP IL-1B secretion, AlphaLISA, 16 h; stronger effect = lower value; 360,000 compounds, 4.7% hits; activity change, % at 57.5 µM; in the data active = activity change below about -50%; inconclusive = mostly about -30% to -49%; note: % is set by controls: 0 for no effect and ±100 for the full control effect
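THP-1 cells pretreated 1 hr with compounds (up to 57.5 uM final), then stimulated with LPS (250 ng/mL final) plus ATP (1.25 mM final); secreted IL-1B measured by AlphaLISA after 16 hr, decreased signal indicating inhibition.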
DT40 TDP1 CPT: growth inhibition of DT40 Tdp1-/-;hTDP1 cells with camptothecin (screen for TDP1 inhibitors). chicken DT40 Tdp1-/-;hTDP1 cells + 20 nM CPT, ATP luminescence, 48 h. Potency, µM (titrated, usually from 46.2 µM), for inactives: at the highest dose activity change, negative = growth inhibition, hits mostly inhibitors. 420,000 compounds, 12% hits; note: potency is the fitted concentration of half-maximal effect; % is set by controls: 0 for no effect and ±100 for the full control effect; nearly all actives have a fitted effect of over 55% in size
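Chicken DT40 Tdp1-/- cells complemented with human TDP1, 400 cells/well, exposed to compounds plus 20 nM camptothecin for at least 48 h at 37 C; viability read as ATP content by CellTiter-Glo luminescence.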
DT40 TDP1 no CPT: qHTS for Inhibitors of human tyrosyl-DNA phosphodiesterase 1 (TDP1): qHTS in cells in absence of CPT; Potency, µM (doses to about 46.2 µM), for inactives: at the highest dose activity change, negative = growth inhibition, usual class: inhibitors; AID 686978, 2013; 420,000 compounds, 15% hits; DT40 Tdp1-/- hTDP1 cells, no CPT, ATP luminescence, 48 h; note: potency is the fitted concentration of half-maximal effect; % is set by controls: 0 for no effect and ±100 for the full control effect; nearly all actives have a fitted effect of over 55% in size
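Chicken DT40 Tdp1-/- cells stably complemented with human TDP1 were seeded at 400 cells/well with DMSO in place of 20 nM camptothecin. After compound pinning, cells grew at least 48 hr at 37 °C; viability read by CellTiter-Glo luminescence.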
TGFb inhibitor: inhibitors of TGF-b signaling; HepG2 CAGA-GFP TGF-b/SMAD3 reporter, GFP fluorescence, 18 h; TGF-beta stimulated, 500 pg/mL final; 410,000 compounds, 1.2% hits; Potency, µM (series often up to 46.1 µM), for inactives: at the highest dose activity, negative = inhibition, actives largely listed as inhibitors; note: potency is the fitted concentration of half-maximal effect; % is set by controls: 0 for no effect and ±100 for the full control effect; nearly all actives have a fitted effect of over 65% in size
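Cell-based qHTS in HEPG2 carrying a CAGA-GFP Smad reporter; compounds added before 500 pg/mL final TGF-beta, 18 h incubation at 37 degrees C, GFP fluorescence quantified per cell by imaging cytometry.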
ASM inhibitor: blocks human secretory acid sphingomyelinase; P17405; placental ASM, HMU-PC fluorogenic substrate, 60 min; Potency, µM (highest dose often 57.5 µM), without a hit: at the highest dose activity change, negative = inhibition, hits mostly inhibitors; 340,000 compounds, 0.006% hits; note: potency is the fitted concentration of half-maximal effect
Target sequence (P17405 47-631 limits assumed): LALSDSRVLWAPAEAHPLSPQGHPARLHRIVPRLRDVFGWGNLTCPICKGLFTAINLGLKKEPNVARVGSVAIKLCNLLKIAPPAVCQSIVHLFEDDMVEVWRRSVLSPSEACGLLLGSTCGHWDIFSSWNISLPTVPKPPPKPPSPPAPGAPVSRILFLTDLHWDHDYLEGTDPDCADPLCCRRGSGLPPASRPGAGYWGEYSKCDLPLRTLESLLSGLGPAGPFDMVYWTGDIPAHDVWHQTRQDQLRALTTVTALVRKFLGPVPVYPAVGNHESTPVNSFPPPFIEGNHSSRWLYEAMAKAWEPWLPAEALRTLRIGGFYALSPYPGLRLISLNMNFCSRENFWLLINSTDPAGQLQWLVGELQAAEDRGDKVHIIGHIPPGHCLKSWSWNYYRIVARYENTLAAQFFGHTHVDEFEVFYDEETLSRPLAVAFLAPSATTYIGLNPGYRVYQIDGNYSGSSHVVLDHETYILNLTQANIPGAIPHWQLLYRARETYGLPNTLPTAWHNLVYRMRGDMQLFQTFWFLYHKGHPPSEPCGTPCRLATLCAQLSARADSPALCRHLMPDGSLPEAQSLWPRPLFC
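Steps: dispense placental human ASM, pin compound, wait 10 min at room temperature, add HMU-PC0 substrate at 9 uM final, incubate 60 min at 37 °C, add stop solution raising pH to 10, read fluorescence.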
HepG2 viability: kills HepG2 cells in TGF-b inhibitor counter-screen; 410,000 compounds, 0.76% hits; HepG2 CAGA-GFP viability, ATP luminescence, 18 h; Potency, µM (top dose mostly 46.1 µM), for the others: at the highest dose activity change, negative = cytotoxicity, most hits filed as cytotoxic; note: potency is the fitted concentration of half-maximal effect
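HepG2 CAGA-GFP cells (1000/well, DMEM with 1% FBS) received compound, then TGF-beta at 500 pg/mL final, and were incubated 18 hours at 37 degrees C. Viability was read by CellTiter-Glo luminescence. Media-only wells were set as complete cell-killing and DMSO as no toxicity.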
* marks the source's active call; other numbers are inactive results; [ ] = another dose, or the depositor's remark. Unless noted, calls come from the whole dose curve; as a rule, active = well fitted curve in the direction sought with a large enough effect; inconclusive = small, poorly fitted or top-dose-only effect, or another doubt; inactive = no such curve, though single readings can be large; an effect the other way counts as inactive or inconclusive.

Screening COc1ccccc1-c1csc(NC(=O)c2cc(-c3cccs3)nc3ccccc23)n1 returned IL-1B inflam inh -13.6, DT40 TDP1 CPT -21.1%, DT40 TDP1 no CPT -27.0%, TGFb inhibitor 4.3%, ASM inhibitor 0.3% and HepG2 viability 10.6%.
For Cc1ccc(Cl)cc1Nc1nn2c(=O)c3ccc(C(=O)Nc4ccc(F)cc4)cc3nc2s1 the results were DT40 TDP1 CPT 3.66µM*, DT40 TDP1 no CPT 2.31µM*, TGFb inhibitor -16.2% and HepG2 viability 2.1%.
O=[N+]([O-])c1cccc(C2NCC(c3ccccc3Cl)c3c2[nH]c2ccccc32)c1 (stereo unspecified) was read as IL-1B inflam inh -63.1*, DT40 TDP1 CPT inconclusive, DT40 TDP1 no CPT inconclusive, TGFb inhibitor inconclusive, ASM inhibitor -6.4% and HepG2 viability 34.3%.
`COc1cc(CNc2ncc(-c3ccc(Cl)cc3)n2C)cc(OC)c1OC` gave IL-1B inflam inh -18.8, DT40 TDP1 CPT 13µM*, DT40 TDP1 no CPT 2.06µM*, TGFb inhibitor -13.1%, ASM inhibitor 1.8% and HepG2 viability -34.4%.
For O=C(CCl)N(Cc1cc(=O)[nH]c2ccccc12)c1ccccc1 the results were IL-1B inflam inh -77.6*, DT40 TDP1 CPT 4.11µM*, DT40 TDP1 no CPT 2.31µM*, TGFb inhibitor 11.2µM*, ASM inhibitor 0.6% and HepG2 viability -92.1%.
For COc1ccccc1OCCCOc1ccc(C)cc1Br the results were IL-1B inflam inh 1.7, DT40 TDP1 CPT -13.2%, DT40 TDP1 no CPT inconclusive, TGFb inhibitor -9.1%, ASM inhibitor -1.9% and HepG2 viability -15.6%.
`Cc1cc(Cl)c(OCCn2ccnc2)c(Br)c1` gave IL-1B inflam inh 9.5, DT40 TDP1 CPT 11.6µM*, DT40 TDP1 no CPT inconclusive, TGFb inhibitor -7.2%, ASM inhibitor 4.4% and HepG2 viability -3.5%.
For CCCCC(=O)N(C)c1c(CC)nc2c(OCC3CCCCC3)cccn12 the results were IL-1B inflam inh -22.2, DT40 TDP1 CPT inconclusive, DT40 TDP1 no CPT 20.6µM*, TGFb inhibitor inconclusive and HepG2 viability -49.9%.
CSc1ccc(CN2CCCC(N3CCN(c4ccccc4)CC3)C2)cc1 (stereo unspecified) was read as IL-1B inflam inh -19.3, DT40 TDP1 CPT inconclusive, DT40 TDP1 no CPT inconclusive, TGFb inhibitor inconclusive, ASM inhibitor -0.6% and HepG2 viability -54.8%.
`CN1CCN(CCNC(=O)c2cc3c(=O)n(C)c4ccccc4c3n2C)CC1` gave IL-1B inflam inh inconclusive, DT40 TDP1 CPT -25.6%, DT40 TDP1 no CPT -16.3%, TGFb inhibitor -5.3%, ASM inhibitor 2.3% and HepG2 viability -11.6%.
`Cc1cccc(NC(=O)CNC(=O)c2cc(S(=O)(=O)N(C)C)ccc2N2CCCC2)c1C` gave IL-1B inflam inh -18.5, DT40 TDP1 CPT -22.5%, DT40 TDP1 no CPT inconclusive, TGFb inhibitor 1.6% and HepG2 viability -20.3%.
Screening Cc1ccc(S(=O)(=O)NCC(=O)N/N=C/c2ccc(Cl)cc2Cl)cc1 returned IL-1B inflam inh inconclusive, DT40 TDP1 CPT 5.5%, DT40 TDP1 no CPT -3.5%, TGFb inhibitor inconclusive, ASM inhibitor -15.1% and HepG2 viability -50.8%.
`Cc1c(C(=O)NC2CCCc3ccccc32)oc2ccc(S(=O)(=O)N3CCCC3)cc12` (stereo unspecified) gave IL-1B inflam inh 36.4, DT40 TDP1 CPT 8.2µM*, DT40 TDP1 no CPT inconclusive, TGFb inhibitor 4.1%, ASM inhibitor -0.4% and HepG2 viability -2.7%.
`C/C(=N\NC(=S)NC1CCCCC1)c1ccc(O)cc1` gave IL-1B inflam inh inconclusive, DT40 TDP1 CPT inconclusive, DT40 TDP1 no CPT 16.4µM*, TGFb inhibitor -10.1%, ASM inhibitor -1.5% and HepG2 viability -12.3%.
`Cn1c(C2CCC2)nc2cc(C(=O)N3CCOc4ccccc4C3)cc(NC(=O)C3CCCO3)c21` (stereo unspecified) gave DT40 TDP1 CPT 24.3%[9.04 µM] and DT40 TDP1 no CPT -6.9%.
CCN1C(=O)[C@H]2[C@@H](c3ccc(C)cc3)N[C@]3(CCCN(CCC(C)C)C3=O)[C@H]2C1=O was read as IL-1B inflam inh -5.3, DT40 TDP1 CPT -7.1%, DT40 TDP1 no CPT -28.2%, TGFb inhibitor -1.2% and HepG2 viability 17.7%.
OC(c1ccc(Cl)c(F)c1)c1ncc(-c2ccc(F)cc2)[nH]1 (stereo unspecified) was read as IL-1B inflam inh 0.7, DT40 TDP1 CPT inconclusive, DT40 TDP1 no CPT -19.4%, TGFb inhibitor -11.7% and HepG2 viability -24.8%.
`COc1cccc(C(=O)Nc2cccc3c2ccc2cccn23)c1` gave IL-1B inflam inh -29.9, DT40 TDP1 CPT 16.4µM*, DT40 TDP1 no CPT 23.1µM*, TGFb inhibitor 1.2%, ASM inhibitor 30.1% and HepG2 viability -14.2%.
Screening O=C(NN1C(=O)C2CC=C(Cl)CC2C1=O)c1ccncc1 (stereo unspecified) returned IL-1B inflam inh 7.6, DT40 TDP1 CPT 4.8%, DT40 TDP1 no CPT 10.1%, TGFb inhibitor 0.2%, ASM inhibitor 2.7% and HepG2 viability 1.3%.
`CCCOc1ccc(Oc2nc(NC)nc(N3CCOCC3)n2)nn1` gave DT40 TDP1 CPT inconclusive, DT40 TDP1 no CPT -9.5%, TGFb inhibitor -9.4% and HepG2 viability -10.2%.
For CCOC(=O)N1CCN(C(=O)C(C)N(c2ccc(Oc3ccccc3)cc2)S(C)(=O)=O)CC1 (stereo unspecified) the results were IL-1B inflam inh -29.7, DT40 TDP1 CPT inconclusive, DT40 TDP1 no CPT 13µM*, TGFb inhibitor -2.2%, ASM inhibitor -1.2% and HepG2 viability 3.7%.
For COc1ccc(CCNC(=O)Cn2nc(C)n3nc(-c4ccccc4)cc3c2=O)cc1OC the results were IL-1B inflam inh -19.4, DT40 TDP1 CPT inconclusive, DT40 TDP1 no CPT -7.5%, TGFb inhibitor 4.1%, ASM inhibitor 2.4% and HepG2 viability -3.5%.
CC1CCN(S(=O)(=O)c2ccc3c(ccc(=O)n3CC(=O)NCc3ccccc3Cl)c2)CC1 was read as DT40 TDP1 CPT 18.4µM*, DT40 TDP1 no CPT inconclusive, TGFb inhibitor -30.8% and HepG2 viability -30.7%.
Screening CCN1CCN(c2ncc3c(n2)CC(c2cc(OC)c(OC)c(OC)c2)CC3=O)CC1 (stereo unspecified) returned IL-1B inflam inh 26.5, DT40 TDP1 CPT 4.61µM*, DT40 TDP1 no CPT 3.26µM*, TGFb inhibitor 1.5%, ASM inhibitor -2.8% and HepG2 viability 4.3%.
Screening Cc1c(C(=O)NCc2ccc([N+](=O)[O-])cc2)sc(=O)n1Cc1ccc2c(c1)OCO2 returned IL-1B inflam inh -20.5, DT40 TDP1 CPT inconclusive, DT40 TDP1 no CPT inconclusive, TGFb inhibitor -8.8% and HepG2 viability -2.6%.
O=C(NC1CC1)C1CCN(Cc2cnn(-c3ccccc3)c2-n2cccc2)CC1 was read as IL-1B inflam inh -1.0, DT40 TDP1 CPT 6.9%, DT40 TDP1 no CPT -3.4%, TGFb inhibitor -21.8%, ASM inhibitor 2.4% and HepG2 viability 22.4µM*.
CCOC(=O)c1c(NC(=O)COc2ccccc2C#N)sc2c1CC(C)(C)NC2(C)C was read as IL-1B inflam inh 1.7, DT40 TDP1 CPT 5.17µM*, DT40 TDP1 no CPT 5.8µM*, TGFb inhibitor inconclusive, ASM inhibitor 19.0% and HepG2 viability -33.7%.
